Assay results from ChEMBL document CHEMBL3433997, “St. Jude Leishmania screening dataset” (2016).

Assays:
Assay type in all cases: functional
[1] = biological target: Solute carrier family 2, facilitated glucose transporter member 1 (Homo sapiens) (UniProt P11166); assay: ST_JUDE_LEISH: Cytotoxicity at 2uM final concentration against transgenic Leishmania Mexicana promastigotes LmGLUT1 that are glucose transport deficient and complemented with the human glucose transporter GLUT1. Activity is measured by DNA content using SYBR green in vitro
[2] = biological target: Hexose transporter 1 (Plasmodium falciparum) (UniProt O97467); assay: ST_JUDE_LEISH: Cytotoxicity at 2uM final concentration against transgenic Leishmania Mexicana promastigotes LmPfHT that are glucose transport deficient and complemented with the Plasmodium falciparum hexose transporter. Activity is measured by DNA content using SYBR green in vitro
[3] = biological target: Glucose transporter (Leishmania mexicana) (UniProt O61059); assay: ST_JUDE_LEISH: Cytotoxicity at 2uM final concentration against transgenic Leishmania Mexicana promastigotes LmGT2 that are glucose transport deficient and complemented with the L. Mexicana glucose transporter 2. Activity is measured by DNA content using SYBR green in vitro

Sequence of Solute carrier family 2, facilitated glucose transporter member 1 (Homo sapiens) (P11166 whole entry): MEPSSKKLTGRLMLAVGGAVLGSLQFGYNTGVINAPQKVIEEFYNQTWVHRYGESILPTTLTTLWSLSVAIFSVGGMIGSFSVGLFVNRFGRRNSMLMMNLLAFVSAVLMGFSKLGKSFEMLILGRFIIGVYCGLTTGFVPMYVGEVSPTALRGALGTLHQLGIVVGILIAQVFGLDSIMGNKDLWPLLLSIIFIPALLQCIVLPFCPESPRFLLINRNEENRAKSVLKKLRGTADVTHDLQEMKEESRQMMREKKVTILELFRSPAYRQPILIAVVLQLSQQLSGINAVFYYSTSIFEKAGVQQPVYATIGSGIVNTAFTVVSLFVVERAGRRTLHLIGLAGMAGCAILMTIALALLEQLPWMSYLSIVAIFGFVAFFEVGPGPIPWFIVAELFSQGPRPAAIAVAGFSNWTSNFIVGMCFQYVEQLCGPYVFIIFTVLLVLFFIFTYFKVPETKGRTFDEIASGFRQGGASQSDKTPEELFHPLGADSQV

| SMILES | inhibition [1] [%] | inhibition [2] [%] | inhibition [3] [%] |
| --- | --- | --- | --- |
| CCCCCCc1cnc2nc(N)nc(N)c2c1C | 10.8 | 10 | 10.3 |
| Cc1c(Oc2ccc(-n3ccnc3)cc2)ncnc1N1CCC2(CC1)CNCc1ccccc12 | 10.5 | 8.76 | 2.5 |
| CCNc1cc(C(=O)N[C@@H](Cc2ccccc2)[C@H](O)CNCc2cc(C#N)ccc2OC)cc(N2CCCC2=O)c1 | 9.4 | 9.23 | 9.67 |
| CC(C)(C)c1cc(C(=O)N2CCN(c3ncccc3C(F)(F)F)CC2)n(Cc2ccccc2)n1 | 5.66 | 6.48 | 4.37 |
| CN1CCN(Cc2cccc(-c3ccc4c(Nc5ccc(Oc6cccnc6)cc5)ccnc4c3)c2)CC1 | 4.73 | 5.64 | 4.34 |
| CCN(CC)CCN(Cc1ccc(-c2ccc(C(F)(F)F)cc2)cc1)C(=O)Cn1cc(Cc2cnn(C)c2)c(=O)nc1/C=C/c1ccc(F)cc1 | 1.22 | 1.54 | 2.56 |
| CCCNS(=O)(=O)c1ccc(NC(=O)C(C)Oc2ccc([N+](=O)[O-])cc2)cc1 (stereo unspecified) | 0.31 | 0.29 | -4.88 |
| Cc1cccc2nc(-c3ccc(-c4ccc(CNCc5cnn(-c6ccccc6)n5)cc4)s3)[nH]c12 | -1.78 | -1.57 | -1.83 |
| O=C(Nc1ccc(F)cc1)NC1CCN(c2ccnc3ccccc23)C1 (stereo unspecified) | 3.76 | 3.71 | 3.79 |
| O=C(Nc1cccc(-c2cccc(-c3nc4cc(C(F)(F)F)ccc4[nH]3)c2)c1)c1ccoc1 | 10.4 | 10.1 | 8.15 |
| OC(CNCc1ccccc1OCc1ccccc1)c1cc(C(F)(F)F)cc(C(F)(F)F)c1 (stereo unspecified) | 8.75 | 10.9 | 4.23 |
| Clc1ccc(OC2CCC(Cn3ccnc3)(c3ccc(Cl)cc3Cl)CC2)c(Cl)c1 (stereo unspecified) | 6.14 | 3.28 | -0.14 |
